CCHFV vOTU inh: CCHFV vOTU protease inhibition | Pep-AMC fluorescence | inhibition, % at 11.5 µM | 370,000 tested, 0.55% active; in the data active = inhibition above about 30%; also: 0% = vehicle wells with enzyme and 100% = no enzyme wells
TcdB inh: inhibitors of Clostridioides difficile toxin B glycohydrolase; AID 652162; 350,000 tested, 0.24% active; TcdB glycohydrolase enzymatic assay, plate reader; inhibition, % at 9.99 µM; in the data active = inhibition above about 10%
PriA SSB inh: blocks PriA binding to SSB C-terminal tail. AlphaScreen SSBct-PriA binding, biotinylated peptide. inhibition, % at 33 µM. 430,000 tested, 0.6% active. AID 1272365; in the data active = inhibition mostly above about 37%, no sharp cut-off; inactive = mostly below about 20%;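 also: plate controls were negative control peptide for no effect and reference peptide for full effect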
SARS 3CLpro inh-1: SARS-CoV 3CLpro protease inhibition; P0C6X7; recombinant SARS-CoV 3CLpro, quenched FRET peptide cleavage; inhibition, % at 6 µM; 290,000 tested, 0.14% active; AID 1706; in the data active = inhibition above about 12%
Vc quorum ag: induces V. cholerae light production without autoinducers. V. cholerae BH1578 lux reporter, luminescence, 6 h. activation, % at 18.7 µM. 350,000 tested, 0.16% active; in the data active = activation mostly above about 9.7%, no sharp cut-off
VHR inh abs: blocks human VHR1 dual specificity phosphatase. 290,000 tested, 0.52% active. inhibition, % at 13.3 µM. recombinant VHR phosphatase, pNPP absorbance. AID 1654. P51452; in the data active = inhibition above about 50%
SARS 3CLpro inh-2: confirmation of SARS coronavirus 3C-like protease inhibitors; QFRET protease activity assay, 3CLpro; 380 tested, 36% active; shares compounds with SARS 3CLpro inh-1; inhibition, % at 6 µM; in the data active = inhibition above about 13%
* marks the source's active call; other numbers are inactive results; i = inactive; nt = not tested or not shown. Only some compounds are listed: those with a hit (about 1.3% of all), similar ones and a draw of the others.

SMILES | CCHFV vOTU inh | TcdB inh | PriA SSB inh | SARS 3CLpro inh-1 | Vc quorum ag | VHR inh abs | SARS 3CLpro inh-2
CCCn1nnc(NC(=O)COc2ccc(C3CCCCC3)cc2)n1 | -7 | 1 | -5 | 14* | i | 22 | 1
NNC(=O)CN1C(CN2CCOCC2)=Nc2ccc(Br)cc2C1c1ccccc1 (stereo unspecified) | -5 | -6 | 6 | 21* | -1 | 12 | -1
COc1ccccc1-c1nc(S(=O)(=O)c2ccccc2)c(N2CCCCC2)o1 | 3 | 1 | 2 | 2 | -6 | 13 | nt
O=C(Cc1ccc(Cl)c(Cl)c1)Nc1cccnc1 | -13 | 1 | -15 | 23* | 0 | 2 | 21*
COc1ccc(Cn2ccnc2SCC(=O)Nc2cccc(NC(C)=O)c2)cc1 | -5 | 1 | 5 | 3 | i | 22 | nt
Cc1ccc(S(=O)(=O)N2CCC(C(=O)Nc3ccccc3S(C)(=O)=O)CC2)cc1 | nt | nt | -7 | nt | nt | nt | nt
CCOc1ccccc1NC(=O)c1csc(Nc2ccc(S(C)(=O)=O)cc2)n1 | nt | nt | -11 | nt | nt | nt | nt
O=Cc1c(C(=O)O)n(CC(=O)O)c2ccccc12 | 6 | nt | -19 | 13* | 1 | 17 | -1
Cc1cccc(C(=O)NC2CCCc3ccccc32)c1 (stereo unspecified) | 12 | 0 | nt | -4 | nt | 11 | nt
O=S(=O)(Nc1ccc(S(=O)(=O)Nc2nccs2)cc1)c1ccc(Br)cc1 | 18 | 0 | -5 | 47* | 0 | -9 | 1
COc1ccccc1/C=N/Nc1ccc(S(=O)(=O)Nc2ccccc2OC)cc1[N+](=O)[O-] | nt | nt | i | nt | nt | nt | nt
O=C1c2ccccc2C(=O)c2cc(Cl)c(Cl)cc21 | nt | nt | -7 | nt | nt | nt | nt
CC(=O)NC1C(=O)N(CCN2CCOCC2)c2ccc(Br)cc21 (stereo unspecified) | -1 | -9 | -3 | 14* | -6 | -22 | 47*
Cc1noc(NS(=O)(=O)c2ccc(NC(=O)Nc3ccc(Cl)c(Cl)c3)cc2)c1C | 14 | nt | -9 | 16* | 0 | 3 | 10
Cc1cc(C)c2nc(NC(=O)C(C)C)sc2c1 | nt | nt | -3 | nt | nt | nt | nt
COc1ccc(C(=O)NCc2nnc(SCc3ccc(C(F)(F)F)cc3)n2C2CCCCC2)cc1 | nt | nt | 5 | nt | nt | nt | nt
O=C(Cn1cnc2c(cnn2CCO)c1=O)N1N=C(c2cccs2)C[C@H]1c1ccc(F)cc1 | nt | nt | -1 | nt | nt | nt | nt
COc1ccc(C(C(=O)NCC2CCCO2)N(C(=O)Cn2nnc3ccccc32)c2ccc(NC(C)=O)cc2)cc1 (stereo unspecified) | 9 | -1 | 0 | 35* | -2 | 2 | 30*
COC(=O)c1[nH]c2ccc(F)cc2c1NS(=O)(=O)c1ccc(OC)cc1 | 10 | 2 | -3 | 0 | 0 | 36 | nt
O=C1CSC(=S)N1N=Cc1cc(Br)c(O)c(Br)c1 | nt | nt | -4 | nt | nt | nt | nt
Cc1ccc(OCC(=O)N/N=C/c2ccc([N+](=O)[O-])o2)cc1 | 16 | nt | nt | 13* | i | 22 | -6
O=C(O)c1cccc(NS(=O)(=O)c2ccc(C3CCCCC3)cc2)c1 | nt | nt | -7 | 12* | 0 | 4 | 2
Cn1cc(C(=O)NC[C@](C)(O)c2ccc(-c3ccccc3)cc2)nn1 | nt | nt | -9 | nt | nt | nt | nt
CCOC(=O)CCC(=O)N1CCC[C@H](Cc2nc(-c3ccsc3)no2)C1 | nt | nt | 2 | nt | nt | nt | nt
O=C1NC(=O)N(c2ccccc2F)C(=O)/C1=C/c1cn(CC(=O)N2CCOCC2)c2ccccc12 | 14 | 1 | -4 | 18* | nt | 8 | 18*
SMILES | CCHFV vOTU inh | TcdB inh | PriA SSB inh | SARS 3CLpro inh-1 | Vc quorum ag | VHR inh abs | SARS 3CLpro inh-2
CCOC(=O)c1c(N)sc(C(O)(C(F)(F)F)C(F)(F)F)c1-c1ccccc1 | -7 | nt | 5 | 12* | 0 | 12 | 10
CCOC(=O)C(=NNc1cccc(Br)c1)C(=O)OCC | nt | nt | -23 | nt | nt | nt | nt
CCc1ccc(S(=O)(=O)/N=C2\C=C(Nc3ccc(C(=O)O)cc3)C(=O)c3ccccc32)cc1 | 112* | 0 | nt | 17* | 0 | -14 | 11
CCOC(=O)c1cc(-c2ccccc2)sc1N | 9 | nt | -9 | 59* | i | 18 | 33*
CCCCC[C@H](C)N1C[C@H](COCc2ccccc2)Oc2cc(N3CC[C@H](O)C3)ccc2S1(=O)=O | 26 | 1 | nt | nt | nt | nt | nt
CC(=O)Nc1ccc(N(C(=O)Cn2nnc3ccccc32)C(C(=O)NC2CCCC2)c2ccc(O)c(O)c2)cc1 (stereo unspecified) | 7 | 0 | 8 | 20* | -1 | 2 | 25*
Cc1ccc2oc(C(=O)Nc3ccc(S(=O)(=O)Nc4nccs4)cc3)cc2n1 | nt | nt | 1 | nt | nt | nt | nt
CC(=O)c1cc(-c2ccccc2)[nH]c1N1CCOCC1 | 1 | 0 | -14 | 46* | -1 | 30 | 6
COc1cc(OC)c(C2=Nc3ccc(Br)cc3C(c3ccccc3)N2CC(=O)NN)cc1OC (stereo unspecified) | 10 | 1 | 5 | 12* | -2 | 27 | 0
COc1ccc(NC(=O)CC2C(=O)NCCN2C(=O)Nc2ccc(C(F)(F)F)cc2)cc1 (stereo unspecified) | 10 | 1 | 1 | 13* | i | 10 | 4
O=C(N[C@@H](Cc1ccc(Br)cc1)C(=O)O)OCC1c2ccccc2-c2ccccc21 | 12 | 0 | -16 | 12* | 1 | -10 | 8
COC(=O)CC1=Nc2ccccc2N=C(SCC(=O)Nc2ccc(C)cc2Br)C1 | nt | nt | 1 | nt | nt | nt | nt
Cc1ccc2c(c1)C(c1ccccc1)N(C(=O)c1ccccc1C)CC(=O)N2 (stereo unspecified) | nt | nt | 4 | nt | nt | nt | nt
O=C(NC1CCS(=O)(=O)C1)c1cc(N2CCCC2)ncn1 (stereo unspecified) | nt | nt | -22 | nt | nt | nt | nt
O=C(Nc1ccccc1N1CCN(C(=O)c2ccc(Cl)cc2)CC1)c1cccc([N+](=O)[O-])c1 | -7 | -1 | 9 | 14* | -1 | -3 | -1
COc1ccc(S(=O)(=O)Cc2ccc(C(=O)N3CCC4(CC3)OCCO4)o2)cc1 | -1 | nt | -20 | -3 | 0 | -10 | nt
Cc1ccc(O)c(Nc2ncnc3ccccc23)c1 | 5 | 1 | -4 | 13* | 0 | 17 | 1
CCOC(=O)c1ccc(NC(=O)CN2C(=O)C(CC)SC(CC)C2=O)cc1 (stereo unspecified) | 3 | 2 | -8 | 13* | 0 | 16 | -2
NC(=S)N/N=C/c1ccc(C23CC4CC(CC(C4)C2)C3)cc1 | nt | nt | nt | 14* | nt | 1 | -2
CCN(CC)CCN1C(=O)C(=O)C(=C(O)c2ccc(F)cc2)C1c1cccnc1 (stereo unspecified) | nt | nt | -5 | nt | nt | nt | nt
CC1=Nc2ccc(Br)cc2C(c2ccccc2)N1CC(=O)NN (stereo unspecified) | -6 | 0 | -13 | 13* | 2 | 30 | 2

High-throughput results as filed in PubChem BioAssay.
